Among the data in PubChem BioAssay (NCI) are growth inhibition values, retold here.

This assay is described as follows: NCI Yeast Anticancer Drug Screen. Data for the mgt1 strain (AID 153). To be noted: S. cerevisiae mgt1 mutant growth inhibition, hits give high values. The method, then:
Growth inhibition of yeast strains with defined genetic alterations is measured as a screen for potential anti-cancer activity. Selected strains with alterations in DNA damage repair or cell cycle control were exposed to compounds and growth inhibition was measured relative to vehicle treated controls. The strain used in this assay is mgt1

About 79,000 compounds went through this panel and 15% of them were active in at least one assay; those are over-represented in the sample as a whole. A number with no mark means an inactive call. The source made the active and inactive calls. Rule as the data show it: active = growth inhibition above about 70%; inactive = the rest.

Consider `C/C(=N/NC(=S)Nc1ccccc1C)c1ccccn1`, for which the growth inhibition (at 1.2 µM) is -6%; the growth inhibition (at 3.7 µM) is -10%; the growth inhibition (at 11.0 µM) was 4%; the growth inhibition (at 33.0 µM) is -22%; the growth inhibition (at 100.0 µM) is -5%.
`O=[N+]([O-])c1cn[n+]([O-])c2ccccc12`: the growth inhibition is 10% (at 1.2 µM); -5% (at 3.7 µM); 33% (at 11.0 µM); 99% (active) (at 33.0 µM); 99% (active) (at 100.0 µM).
Consider `CCN(CC)CCNc1ccc2nc(C)n3c4ccc(OC)cc4c(=O)c1c23`, for which the growth inhibition is, setting by setting: (at 1.2 µM) 36%; (at 3.7 µM) 27%; (at 11.0 µM) 18%; (at 33.0 µM) 26%; (at 100.0 µM) 16%.
In the same order, the values of `O=C1CC(C(O)(C(F)(F)F)C(F)(F)Cl)CCC1C(O)(C(F)(F)F)C(F)(F)Cl` (stereo not given) are 60%, 65%, 87% (active), 94% (active) and 97% (active).
The matching figures for `COc1ccc(-c2cc(-c3cc(C)cc(Cl)c3O)nc3[nH]c(=S)[nH]c(=S)c23)cc1`: -1%, -2%, -3%, 25% and 94% (active).
In the same order, the values of `CCCCCCNCCCNc1c2ccccc2nc2cccc([N+](=O)[O-])c12` are -4%, -4%, 11%, 78% (active) and 94% (active).
`C/C(=N\Sc1ccccc1)c1ccccc1O`: the growth inhibition by setting is: (at 1.2 µM) 2%; (at 3.7 µM) -2%; (at 11.0 µM) -1%; (at 33.0 µM) 8%; (at 100.0 µM) 62%.
For the molecule `O=C(C#Cc1ccccc1)Nc1ccccc1`, the growth inhibition reads like this: (at 1.2 µM) -5%; (at 3.7 µM) -10%; (at 11.0 µM) -4%; (at 33.0 µM) 58%; (at 100.0 µM) 97% (active).
